Data published in the supplement of paper PMC3334620.
The full ranking holds about 33,000 sequences; the median of “E-score (-0.5 to 0.5)” is about -0.012, and the highest 2% start at about 0.29. The entries come from a sample that favours the highest values as a whole.

These sequences were tested against T1, Ybr033w (UniProt P38073) (assay: PBM E-score (8-mer binding enrichment) (E-score (-0.5 to 0.5)); higher = stronger / more preferred TF binding). Conditions: protein concentration: 200 nM; construct: GST-full length.
T1 sequence: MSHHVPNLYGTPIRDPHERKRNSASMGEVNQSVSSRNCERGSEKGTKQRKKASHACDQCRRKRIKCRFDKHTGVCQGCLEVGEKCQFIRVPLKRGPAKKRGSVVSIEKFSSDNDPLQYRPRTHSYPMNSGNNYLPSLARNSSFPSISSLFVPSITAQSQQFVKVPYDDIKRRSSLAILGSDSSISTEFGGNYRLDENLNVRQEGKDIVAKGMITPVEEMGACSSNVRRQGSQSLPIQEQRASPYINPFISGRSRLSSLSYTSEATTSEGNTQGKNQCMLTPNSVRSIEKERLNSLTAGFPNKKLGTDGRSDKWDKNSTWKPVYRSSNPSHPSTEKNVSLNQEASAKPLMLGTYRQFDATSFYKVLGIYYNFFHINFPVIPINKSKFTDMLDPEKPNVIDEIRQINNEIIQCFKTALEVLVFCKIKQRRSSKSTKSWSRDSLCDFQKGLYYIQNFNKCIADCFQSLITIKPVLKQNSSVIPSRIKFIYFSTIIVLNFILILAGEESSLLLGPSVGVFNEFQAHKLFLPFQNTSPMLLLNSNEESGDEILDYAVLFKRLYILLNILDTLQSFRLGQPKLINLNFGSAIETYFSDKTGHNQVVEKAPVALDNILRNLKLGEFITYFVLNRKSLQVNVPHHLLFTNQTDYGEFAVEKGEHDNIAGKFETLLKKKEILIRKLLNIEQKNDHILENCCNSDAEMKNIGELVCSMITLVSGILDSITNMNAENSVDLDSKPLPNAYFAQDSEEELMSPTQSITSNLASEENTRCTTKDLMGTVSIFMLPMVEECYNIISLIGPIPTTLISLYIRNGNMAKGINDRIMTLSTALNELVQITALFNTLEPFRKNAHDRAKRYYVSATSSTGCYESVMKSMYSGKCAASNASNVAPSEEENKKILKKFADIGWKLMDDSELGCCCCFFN
Description: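 Universal 'all 10-mer' protein binding microarrays (Agilent AMADID 015681) probed with GST-tagged S. cerevisiae TFs (full-length or DBD) made by in vitro transcription/translation (PURExpress), about 100-200 nM. Bound TF was detected with fluorescent anti-GST. Each ungapped 8-mer (which stands for itself and its reverse complement) is scored by the PBM enrichment score (E-score), a modified Wilcoxon-Mann-Whitney statistic from -0.5 to +0.5, computed with the Universal PBM Analysis Suite. Scale: above 0.35 generally sequence-specific binding.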

Row | Sequence | PBM E-score
1 | ACTATATG | 0.256
2 | AGATACCT | -0.0724
3 | TGGGAAAA | 0.316
4 | CTCAAAAC | 0.217
5 | ACTTGTTC | 0.25
6 | CTTTTCCC | 0.0333
7 | GTAAATTA | 0.193
8 | GGTGAGAC | 0.0001
9 | TGGTCGAA | -0.209
10 | ATTTCTTG | 0.198
11 | ACTTTATG | 0.132
12 | AGGACGGC | -0.235
13 | GACGACAA | 0.293
14 | AAATACTA | 0.224
15 | GTCTATTA | -0.0198
16 | CTGAGACC | -0.291
17 | TAATATTA | 0.342
18 | ATTTCTCC | 0.404
19 | CTTATTAA | 0.17
20 | AATATTAA | 0.349
21 | AAGTTAGA | 0.235
22 | CACAAATG | 0.0361
23 | AAAGATCC | 0.3
24 | GCGATACC | -0.236
25 | AGATTTTC | 0.322
26 | ACGAGTGC | -0.0558

Row | Sequence | PBM E-score
27 | AACAGTGA | -0.0153
28 | TTAAATAA | 0.264
29 | CCTTGCTA | 0.00278
30 | CGTGTGAG | -0.225
31 | ATAAATGC | 0.0963
32 | ATAAGGAT | 0.297
33 | CCGAATAA | 0.293
34 | AATTCTGC | 0.0888
35 | CTTATCCC | -0.16
36 | CCTAAATA | 0.118
37 | TCTATTCA | 0.167
38 | AGATGTCC | 0.0719
39 | ATATGATA | 0.347
40 | AAATTAGG | 0.138
41 | CCTTTTCC | -0.15
42 | GTAACCAC | -0.255
43 | CAAAAGTA | 0.16
44 | AATTTCTC | 0.299
45 | GGAACACA | 0.149
46 | GGAATAAC | 0.453
47 | CTCTTCGA | 0.0693
48 | CACTGGGA | -0.0293
49 | AAGTAATT | 0.331
50 | AGGAAGAG | -0.0292
51 | ATTAACTG | 0.333
52 | AATCATCA | 0.17

Row | Sequence | PBM E-score
53 | TACAAGCA | 0.189
54 | GATGCTAC | 0.0488
55 | CTCAATAA | 0.12
56 | TGGAACAA | 0.434
57 | TCAAGAAA | 0.291
58 | AGTTGTTC | 0.337
59 | GCGTTCAC | -0.0913
60 | ATTCTGGC | -0.217
61 | CTAAATTC | 0.204
62 | CCTCCAGG | -0.322
63 | CATTATCC | 0.224
64 | CGGGGCGA | -0.145
65 | ATTATCCG | 0.469
66 | CATTTAAA | 0.21
67 | CGCTACAA | 0.111
68 | CCGCGCAC | -0.0688
69 | GTGGCTAA | 0.0232
70 | AATATTGA | 0.329
71 | CATTAATC | 0.252
72 | CATCGTAC | 0.0156
73 | ATCCATGA | -0.0662
74 | CCGGAATA | 0.412
75 | ATATTTTC | 0.342
76 | ACTACTAA | 0.173
77 | AACTACTG | 0.126
78 | GGATAATA | 0.349

Row | Sequence | PBM E-score
79 | GAGCTGTA | -0.11
80 | CTTCCGAA | 0.208
81 | AATTTCTA | 0.209
82 | AGATAGGA | 0.00058
83 | CGGGGGAG | -0.329
84 | ATCGTTAA | 0.24
85 | CTGCAAAA | 0.022
86 | CAACCACA | 0.0032
87 | CGGAATAG | 0.126
88 | GCGATTAA | 0.19
89 | ATTTATTA | 0.293
90 | GACTGTTA | 0.0926
91 | ACTTATGA | 0.171
92 | GAATAATC | 0.379
93 | ATAAACAC | 0.241
94 | CTTTGTTC | 0.111
95 | CACACTAG | 0.0753
96 | ACTACTAT | 0.328
97 | GATCTCCA | -0.0356
98 | AAAGTTGG | 0.0498
99 | CGACTGCA | -0.126
100 | GGGATATA | 0.158
101 | CTGGATAC | -0.107
102 | TACCAATA | 0.0786
103 | AGGAAAAG | 0.038
104 | GGAAATAA | 0.284

Row | Sequence | PBM E-score
105 | AACAAAAA | 0.212
106 | AACAATCC | 0.338
107 | TGGAACCA | 0.0554
108 | ATTAAATC | 0.213
109 | ACGCACAC | 0.157
110 | TCATCGGA | 0.109
111 | AGACTAGC | -0.208
112 | CAGGTCGA | 0.141
113 | TTGATAAA | 0.368
114 | AGGAATTA | 0.223
115 | AGATCAAA | 0.111
116 | GCGCGAGC | -0.21
117 | AATACAAC | 0.271
118 | GGCTGTCA | -0.0424
119 | CAGCACTC | 0.0472
120 | ACTTTATC | 0.277
121 | ATCCCAAC | 0.079
122 | CGAGTGCC | -0.198
123 | CTGGCCGC | -0.0871
124 | CGCTACTA | 0.218
125 | CGATCTAC | -0.0159
126 | AGTGGAAA | 0.146
127 | AAAATTAG | 0.179
128 | AGAAATAT | 0.299
129 | ATAGCGGC | -0.106
130 | AAGTCTAT | -0.00931

Row | Sequence | PBM E-score
131 | ATACAATC | 0.0522
132 | ATAAATAC | 0.211
133 | ACTGGATG | -0.0668
134 | AGTTTATA | 0.215
135 | CAATTAAC | 0.224
136 | GCTTTCCC | -0.253
137 | CCCACAAC | -0.108
138 | ACTAACCC | 0.0277
139 | GAGATTAA | 0.182
140 | AACTAACT | 0.126
141 | AGACAGGA | 0.246
142 | AATAATTC | 0.386
143 | AAAACTAA | 0.328
144 | AAAATCAA | 0.221
145 | TGACTAAA | 0.0305
146 | AACTAATC | 0.192
147 | CCTACCAC | -0.155
148 | AATCCATC | 0.14
149 | CGGTTGGA | 0.0125
150 | AATGATCT | 0.157
151 | ACTAATAC | 0.228
152 | AAGATAAT | 0.307
153 | GAATAAGA | 0.0352
154 | AGTATAAA | 0.266
155 | CTATAATA | 0.156
156 | ATTAAACA | 0.312

Row | Sequence | PBM E-score
157 | ATTCTTCC | 0.471
158 | AACAAGTT | 0.188
159 | ATAATAAG | 0.18
160 | TCCTTTAA | 0.132
161 | ATCTTGAA | 0.187
162 | TGCATAAA | 0.218
163 | CACCGTGG | -0.311
164 | GAAGGCTA | 0.0975
165 | ACTCCTCA | -0.135
166 | CTAGAGAC | -0.0751
167 | CTTTATTC | 0.192
168 | CATGGAAG | 0.204
169 | GACATTAC | 0.164
170 | AGCATTCC | -0.043
171 | CATATGCA | 0.0648
172 | GCGATTTA | 0.0771
173 | CACGCGCG | -0.0876
174 | GATAAGTA | 0.205
175 | CCGCGCGG | 0.104
176 | CTCTATCA | -0.0434
